Data as given in PubChem BioAssay AID651640 (Broad Institute, 2012).
Hit rate of the full screen: of about 350,000 compounds, about 6,000 (1.7%) were called active. About 5% were inconclusive and are not listed. Cut-off read from the data, not from the text of the source: active = CPE inhibition above about 20% (passing the limit was not always enough); inconclusive = no clear call, values can overlap the other calls; tested in BHK-21 cells. The sample as a whole holds a higher share of actives than the screen did.

Test: inhibitors of DENV2 cytopathic effect, primary screen, cell-based, plate reader, single concentration (AID 651640);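 note: 0% = median of neutral control wells and 100% = median of positive control wells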
Settings: DENV2-infected cells, cytopathic effect rescue, at 9.99 µM, stronger effect = higher value

Row | SMILES | CPE inhibition
1 | COC(=O)CCCCCN1C(=O)NC(c2ccc(-c3ccccc3)cc2)C(C(=O)OCc2ccccc2)=C1C (configuration not stated) | -1.13% (inactive)
2 | COC(=O)C1=C(C)N(Cc2cccc(C(F)(F)F)c2)C(=NCc2cccc(C(F)(F)F)c2)NC1c1ccccc1C(F)(F)F (configuration not stated) | 19.7% (inactive)
3 | C[C@@H]1CN([C@@H](C)CO)C(=O)c2cc(NC(=O)Cc3ccccc3)ccc2O[C@H]1CN(C)CC1CC1 | 31.5% (active)
4 | CCOc1ccccc1Nc1ccc(C(=O)O)cc1[N+](=O)[O-] | 2.94% (inactive)
5 | COc1cccc(S(=O)(=O)N2CCCCN3[C@H](CO)[C@H](c4ccc(C#CC5CC5)cc4)[C@H]3C2)c1 | -34.9% (inactive)
6 | Cc1ccccc1NC(=O)Cc1nc(COC(=O)c2cccnc2Cl)cs1 | 5.7% (inactive)
7 | COC(=O)N1Cc2ccnnc2CC1c1ccccc1Br (configuration not stated) | -2.73% (inactive)
8 | CN(C)CC(=O)N[C@@H]1CC[C@@H](CCn2cc(C3CC3)nn2)O[C@H]1CO | 13.8% (inactive)
9 | N#C[C@@H]1[C@@H](c2ccc(C3=CCCC3)cc2)[C@@H](CO)N1C(=O)C1CCCC1 | -3.68% (inactive)
10 | C[C@@H]1CN([C@H](C)CO)C(=O)c2cccc(NC(=O)Nc3cccc4ccccc34)c2O[C@@H]1CN(C)C(=O)Nc1cccc2ccccc12 | 4.21% (inactive)
11 | COc1cccc(C(=O)NCCSc2ccc(Br)cc2)c1 | 14.3% (inactive)
12 | O=C(C[C@@H]1CC[C@@H](NS(=O)(=O)c2ccccc2)[C@H](CO)O1)NCc1ccc(Cl)c(Cl)c1 | 3.78% (inactive)
13 | C[C@H]1CN([C@@H](C)CO)S(=O)(=O)c2ccc(C3=CCCC3)cc2O[C@H]1CN(C)C(=O)Nc1ccc2c(c1)OCO2 | -1.69% (inactive)
14 | COc1ccc(NC(=O)CSc2nc(N)c(-c3ccccc3)c(=O)[nH]2)cc1 | 15.2% (inactive)
15 | CC(C)(C)NC(=O)C(CCc1ccccc1)n1c(=O)c(-c2ccccc2)nc2ccccc21 (configuration not stated) | 8.63% (inactive)
16 | COc1ccc2c3c([nH]c2c1)[C@H](CO)N(Cc1ccccc1Cl)CC31CN(C(=O)C2CC2)C1 | 53.5% (active)
17 | CCC(=O)N(C)C[C@@H]1Oc2cc(C#CCOC)ccc2S(=O)(=O)N([C@H](C)CO)C[C@H]1C | -10.5% (inactive)
18 | COc1ccc(CN(C)C[C@H]2OCCCC[C@H](C)Oc3ccc(NC(=O)c4ccccc4)cc3C(=O)N([C@@H](C)CO)C[C@@H]2C)cc1 | 10.3% (inactive)
19 | C[C@H]1CN([C@@H](C)CO)C(=O)Cc2cc(NC(=O)CCCCCC(=O)Nc3ccccc3N)ccc2O[C@H]1CN(C)C(=O)Nc1ccc(F)cc1 | 6.87% (inactive)
20 | COc1ccc2c3c([nH]c2c1)[C@H](CO)N(C(=O)NC1CCCC1)CC31CN(C(=O)Nc2cccc(F)c2)C1 | 9.59% (inactive)
21 | CCN(CC)S(=O)(=O)c1ccc(OC)c(NC(=O)CCc2c(C)noc2C)c1 | -4.63% (inactive)
22 | CO[C@H]1CN(C)C(=O)c2cc(NC(=O)c3cnccn3)ccc2OC[C@@H](C)N(CC2CC2)C[C@@H]1C | 26.7% (active)

Row | SMILES | CPE inhibition
23 | Cc1cccc(S(=O)(=O)N2C[C@@H](O)COC[C@H]3O[C@H](CC(=O)N4CCN(C)CC4)CC[C@@H]32)c1 | 0.654% (inactive)
24 | C[C@H](CO)N1C[C@H](C)[C@@H](CN(C)Cc2ccc3c(c2)OCO3)Oc2ccc(NC(=O)Nc3ccc(F)cc3)cc2C1=O | -6.58% (inactive)
25 | C=CCn1c(-c2ccccc2OCC)n[nH]c1=S | -1.21% (inactive)
26 | Cc1cc(C(=O)CCC(=O)NNC(=O)c2ccccc2O)c(C)s1 | -2.6% (inactive)
27 | CCCN1C[C@@H](C)[C@@H](OC)CN(C)C(=O)c2ccc(NS(C)(=O)=O)cc2OC[C@@H]1C | -1.47% (inactive)
28 | C[C@@H]1CN([C@@H](C)CO)C(=O)c2cccc(NS(=O)(=O)c3ccc(Cl)cc3)c2O[C@@H]1CN(C)Cc1ccccc1 | 10.9% (inactive)
29 | Cc1ccccc1OCCC(=O)OCC(=O)NC(C)c1ccccc1 (configuration not stated) | 4.9% (inactive)
30 | COCCN(C[C@H]1[C@H](c2ccccc2)[C@@H](CO)N1C(C)=O)C(=O)c1cccnc1 | -2.67% (inactive)
31 | CC(=O)Nc1cccc(-c2ccnc3c2CC(C)(C(=O)NCc2ccco2)O3)c1 (configuration not stated) | 32.1% (active)
32 | CC1(C)CN(Cc2cccnc2)C(=O)[C@H]1CC(=O)Nc1ccc(Br)cc1 | 30.1% (active)
33 | COc1ccc(S(=O)(=O)N[C@H]2C=C[C@@H](CC(=O)O)O[C@@H]2CO)cc1 | -1.75% (inactive)
34 | CN1c2ccc(Br)cc2[C@@H]2[C@@H](CCN2C(=O)Cc2ccccc2)[C@@H]1CO | 0.742% (inactive)
35 | CCOC(=O)[C@H]1[C@H]2COc3ccccc3[C@@H]2N2C(=O)CN(Cc3ccccc3)C(=O)[C@@]12C | 95% (active)
36 | C[C@@H]1CN([C@@H](C)CO)C(=O)Cc2cc(NC(=O)Cc3ccccc3)ccc2O[C@@H]1CN(C)C(=O)Nc1ccc2c(c1)OCO2 | -7.53% (inactive)
37 | O=C(NC1CCC1)[C@H]1[C@H](CO)[C@H]2Cn3c(ccc(C4=CCCCC4)c3=O)[C@@H]1N2CC1CC1 | -0.675% (inactive)
38 | CO[C@@H]1CN(C)C(=O)c2ccc(NC(=O)C3CC3)cc2OC[C@H](C)N(C(C)=O)C[C@H]1C | 7.67% (inactive)
39 | CCS(=O)(=O)Nc1ccc2c(c1)C(=O)N(C)[C@H]1CC[C@@H](CC(=O)N3CCCCC3)O[C@H]1CO2 | -4.09% (inactive)
40 | C[C@@H]1CN([C@@H](C)CO)S(=O)(=O)c2ccc(-c3cccc(C(=O)N(C)C)c3)cc2O[C@@H]1CN(C)C | -3.85% (inactive)
41 | C[C@H]1CN([C@@H](C)CO)S(=O)(=O)c2ccc(C#Cc3ccccc3)cc2O[C@@H]1CN(C)C(=O)C1CC1 | 19.8% (inactive)
42 | CN(C)C(=O)C[C@@H]1C[C@@H]2c3cc(NC(=O)NC4CCCCC4)ccc3O[C@@H]2[C@H](CO)O1 | -9.26% (inactive)
43 | Cc1noc(C)c1NC(=O)N(C)C[C@@H]1Oc2c(NC(=O)C3CCCCC3)cccc2C(=O)N([C@H](C)CO)C[C@@H]1C | -0.956% (inactive)
44 | Cc1noc(C)c1NC(=O)Nc1ccc2c(c1)C(=O)N([C@H](C)CO)C[C@@H](C)[C@@H](CN(C)Cc1ccccc1)O2 | 33.6% (active)
